Source: PubChem BioAssay
This excerpt belongs to a sample that is enriched for hits.
mHTT-CaM PPI inh: mutant huntingtin-calmodulin interaction inhibitors – biochemical, AlphaScreen, primary screen; AlphaScreen His-mHTT/GST-CaM binding, luminescence; inhibition, % at 15 µM; AID 1671202, 2021; 3.6% of 190,000 active; P42858;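 note: 0% = both proteins with DMSO and 100% = one protein alone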
Pf apPOL block: Pf-apPOL inhibitors, biochemical, fluorescence; inhibition, % at 10 µM; Recombinant Pf-apPOL, molecular beacon fluorescence, 1.5 h; AID 1794808, 2022; 0.25% of 210,000 active; Plasmodium falciparum apicoplast DNA polymerase (apPOL)
Active calls of the source: *; i = inactive; nt = not tested or not shown; ! = a repeat was not active. Cut-off read from the data, not from the text of the source: active = inhibition above about 50%; inactive = the rest.

SMILES | mHTT-CaM PPI inh | Pf apPOL block
Cc1ccccc1OCC(=O)N1N=C(c2ccc(Br)cc2)CC1(O)C(F)(F)F (stereo not drawn) | 93* | 1
Cc1cc(C2C(C#N)=C(N)N(c3ncn[nH]3)C3=C2C(=O)CC(C)(C)C3)c(C)s1 (stereo not drawn) | 9 | 0
COc1ccc2c(c1)OC(=Cc1cccc([N+](=O)[O-])c1)C2=O | 19 | -2
CCCCNC(=O)CCc1nc2ccccc2n(Cc2c(F)cccc2Cl)c1=O | 23 | -7
COc1ccc(C=C2SC(=S)N(CCC(=O)O)C2=O)c(OC)c1 | 8 | -6
COc1ccc(C=Nc2ccc(Nc3ccccc3)cc2)cc1O | 87* | -57
CN(C)CCNc1nc2c(c(=O)[nH]c(=O)n2C)n1Cc1ccccc1Cl | -4 | 4
CCC(C)(C)C(=O)N1CCC(CCOc2ccc(F)cc2)CC1 | -20 | -3
CSc1ccc(C2Nc3ccc4ncccc4c3C3=C2C(=O)CCC3)cc1 (stereo not drawn) | 23 | 0
Cc1cc(NC(=O)C(=Cc2cccs2)c2ccsc2)no1 | nt | -8
CCOc1ccc(C(C)NC(=O)c2cc3c(s2)CCN(C(=O)c2ccccc2)C3)cc1 (stereo not drawn) | 15 | -6
c1cc(-c2n[nH]c(C3CCCN(Cc4ccc5cc[nH]c5c4)C3)n2)ccn1 (stereo not drawn) | 53* | 3
CCc1ccc2c(c1)C1(NN=C(c3ccc(C)cc3)S1)C(=O)N2 (stereo not drawn) | 100* | 2
CC1C(=O)N(c2cccc(Cl)c2)CCN1C(=O)C1CCC1 (stereo not drawn) | -5 | -4
COc1cc(CN2CCSCC2)cc(I)c1O | 6 | -2
CCNC(=O)Nc1ccc2c(c1)CN(C(C)CC)C(=O)C(C)O2 (stereo not drawn) | 2 | -2
O=c1nc(N/N=C/c2cccnc2)cn[nH]1 | i | nt
Cc1ccc(NC(=O)COc2ccc(Cl)cc2)cc1 | -22 | -2
CCOc1ccccc1NC(=O)C(=O)NCc1ccc(CC)cc1 | -9 | 20
CCc1noc(-c2cccnc2N2CCCN(C(=O)c3cc(C)cc(C)c3)CC2)n1 | -1 | -8
CCn1c(N2CCC(C(=O)Nc3ccc(OC)cc3)CC2)cc(=O)n(C)c1=O | 35 | -4
O=C(O)CCCCCN1C(=O)C(=Cc2ccccc2O)SC1=S | 23 | -15
CCOc1ccc(-c2c(C#N)c(N)n3c(nc4ccccc43)c2C#N)cc1OC | 47 | 0
O=C(NC(Nc1ccccc1Cl)C(Cl)(Cl)Cl)c1cc([N+](=O)[O-])cc([N+](=O)[O-])c1 (stereo not drawn) | 61* | -5
Cc1ccc(C(Nc2cccc(C)n2)c2ccc3cccnc3c2O)cc1 (stereo not drawn) | 98* | 2
SMILES | mHTT-CaM PPI inh | Pf apPOL block
CCOc1ccc(NC(=O)c2ccc(F)c(S(=O)(=O)NC3CCCCC3C)c2)cc1 (stereo not drawn) | 8 | 1
CCOc1ccccc1NC(=O)c1c(NC(=O)CNCC2CCCO2)sc2c1CCC2 (stereo not drawn) | 3 | -2
O=[N+]([O-])c1cccc2ccc(Nc3ccccn3)nc12 | 14 | 3
COc1ccc(CNS(=O)(=O)c2cc3c(s2)CCN(C(=O)C2CC2)C3)cc1 | -2 | -6
COCCn1cc2c3c(cccc31)CN(C(=O)c1ccc(Br)o1)CC2 | 76* | -7
O=C(c1ccncc1)N1CCC(n2nc(-c3ccsc3)ccc2=O)CC1 | 16 | -6
Cc1noc(-c2cccnc2)c1C(=O)N1CCC(Cc2ccccc2)CC1 | 20 | -1
CSc1nnc2c(n1)OC(c1ccccc1O)Nc1ccccc1-2 (stereo not drawn) | -4 | 2
Cc1ccc(-c2cc(O)cc3sc(=O)oc23)cc1Cl | 53* | -5
Cc1ccc(C(=O)NC(Nc2ccccc2C)C(Cl)(Cl)Cl)cc1 (stereo not drawn) | -6 | 0
O=C(c1cc(-c2cccs2)[nH]n1)N1CCc2nc3cc(-c4ccccc4)[nH]n3c(=O)c2C1 | 30 | 21
Cc1cc(C2CCCN2C(=O)c2c(-c3ccccc3Cl)noc2C)on1 (stereo not drawn) | 2 | 0
Cn1nc(C(=O)NCc2ccc(F)cc2)c2c1CCN(C(=O)COc1ccc(F)cc1)C2 | 81* | -9
COc1ccc(CN2C(=O)CC(C(=O)O)SC2=Nc2ccc(Cl)cc2)cc1 (stereo not drawn) | 4 | 52*
O=C1CSC(c2cc3c(cc2[N+](=O)[O-])OCO3)N1c1ccccc1F (stereo not drawn) | 16 | -2
COc1ccccc1NC1=CC(=NS(=O)(=O)c2cccs2)c2ccccc2C1=O | 91* | -15
COC(=O)c1cnc2nc(C)ccc2c1Nc1cccc(Cl)c1 | 11 | -5
CC(=O)NCCc1csc(C2CCCN(C(=O)c3ccc(N(C)C)cc3)C2)n1 (stereo not drawn) | 14 | 3
CCC(C)NC(=O)c1sc2ncn(CC(=O)Nc3cccc(C(F)(F)F)c3)c(=O)c2c1C (stereo not drawn) | 99* | 0
CC1Cc2ccccc2N1C(=O)c1ccc2nc(N3C(=O)CCC3=O)sc2c1 (stereo not drawn) | 52* | -5
CC(C)CC1C(=O)N(Cc2cn(CCC3OCCO3)nn2)CCS(=O)(=O)N1Cc1ccc(-c2ccc(Cl)c(Cl)c2)cc1 (stereo not drawn) | 72* | -5
COC(=O)c1cc(Nc2ccc3c(c2)OCO3)c2cccc(F)c2n1 | 51* | -3
CCN(CC)CCNC(=O)C1CCCN(c2ncc(-c3cccc(F)c3)cn2)C1 (stereo not drawn) | -4 | -2
CN(Cc1ccccc1F)c1cc2c(c3c1ccn3C)C1CCC2C1 (stereo not drawn) | 56* | 0
O=[N+]([O-])c1cccc(C=NN=Cc2cccc([N+](=O)[O-])c2)c1 | nt | 3
SMILES | mHTT-CaM PPI inh | Pf apPOL block
O=C(O)CCC(=O)Nc1nc2n(n1)C(c1ccccc1)C=C(c1ccc(Cl)cc1)N2 (stereo not drawn) | 31 | 2
c1ccc2c(N3CCOCC3)nc(-c3ccncc3)nc2c1 | 61*! | 1
Cc1ccc(S(=O)(=O)N2CCC(=O)N([C@H](COCc3cccc(C)c3)C(C)C)CC2)cc1 | -9 | -4
Cc1ccc2ccc3ccc(C)nc3c2n1 | 1 | nt
COc1ccc(C(=O)N2CCC(n3c(-c4ccco4)nc4cccnc43)C2)cc1OC (stereo not drawn) | 34 | -6
CCN1CCN(C(=O)CN2C(=O)/C(=C/c3ccc(C(F)(F)F)cc3)Sc3ccccc32)CC1 | 68* | 2
COc1cc(O)c(CN2CC(C)CC(C)C2)c2oc(-c3ccccc3)cc(=O)c12 (stereo not drawn) | 5 | -7
COc1ccc(OC)c(NC(=O)c2c(NCc3cccc(OC)c3OC)sc3c2CCC3)c1 | 59* | -13
COc1ccc(C(=O)Oc2ccc3c(c2)OC(=Cc2cc(OC)c(OC)c(OC)c2)C3=O)cc1 | -3 | -10
CCCC(C(=O)O)N1C(=O)C(=Cc2cccc(OC)c2OC)SC1=S (stereo not drawn) | 22 | -28
COc1nccc(N2CCC(CC(=O)NCCCN3CCN(C)CC3)CC2)n1 | 0 | -2
Cc1ccc(NC(NC(=O)c2cccc([N+](=O)[O-])c2)C(Cl)(Cl)Cl)c(C)c1 (stereo not drawn) | 62* | -2
CC(CN1CCC(C(=O)N2CCCC2)CC1)c1ccccc1 (stereo not drawn) | 3 | -7
O=C1C2=C(Nc3ccccc3SC2c2ccccc2)c2ccccc21 (stereo not drawn) | 73* | nt
COc1cc(/C=C/c2ccc3cccc(O)c3n2)c(Br)cc1O | 48 | -8
